Experimental data from the antibiotic and cytotoxicity screens of Wong et al. (2023).
Hit rate of the full screen: of about 39,000 compounds, about 1,500 (3.8%) were called active. Shown is part of a subset that was picked to be rich in actives.

What follows are compounds tested on HSkMC (human skeletal muscle cells) (assay: cytotoxicity call (relative viability < 0.9)). Conditions: 10 µM.

Row | SMILES | cytotoxicity call
1 | CCN(CC)CCNC(=O)c1c(C)[nH]c(/C=C2/C(=O)Nc3ccc(-c4csc(-c5ccccc5)n4)cc32)c1C | active
2 | COCC(=O)Nc1ccc2c(c1)C(=O)N(C)[C@@H]1CC[C@@H](CC(=O)NCc3ccc(OC)cc3)O[C@@H]1CO2 | inactive
3 | Cc1c(CN2CCN(C(=O)[C@H](C)O)CC2)sc2c(N3CCOCC3)nc(-c3cnc(N)nc3)nc12 | active
4 | COc1ccccc1C(=O)Nc1ccc2c(c1)C(=O)N(C)[C@@H]1CC[C@H](CC(=O)NCc3ccc(Cl)c(Cl)c3)O[C@@H]1CO2 | inactive
5 | C[C@@H]1CN([C@H](C)CO)C(=O)c2cc(NC(=O)Cc3ccccc3)ccc2O[C@@H](C)CCCCO[C@H]1CN(C)Cc1ccc(Cl)c(Cl)c1 | active
6 | Cc1noc(C)c1NC(=O)Nc1ccc2c(c1)CC(=O)N([C@@H](C)CO)C[C@H](C)[C@H](CN(C)S(=O)(=O)c1cn(C)cn1)O2 | inactive
7 | C[C@H]1CN([C@@H](C)CO)C(=O)Cc2cc(NS(C)(=O)=O)ccc2O[C@@H]1CN(C)C(=O)Nc1ccc2c(c1)OCO2 | inactive
8 | C[C@@H]1CN([C@@H](C)CO)C(=O)c2cccc(NS(=O)(=O)c3ccc(F)cc3)c2O[C@H]1CN(C)S(=O)(=O)c1ccc(F)cc1 | inactive
9 | C[C@@H]1CN([C@H](C)CO)C(=O)Cc2cc(NC(=O)Cc3ccccc3)ccc2O[C@H]1CN(C)C(=O)Nc1cccc2ccccc12 | inactive
10 | C[C@@H]1CCCCO[C@@H](CN(C)S(=O)(=O)c2ccccc2)[C@H](C)CN([C@H](C)CO)C(=O)c2cc(NC(=O)NC3CCCCC3)ccc2O1 | inactive
11 | COCCCNC(=O)[C@@]1(Sc2ccc(C)cc2)CC(=O)N(Cc2ccccc2Cl)[C@@H]1c1ccc(CO)cc1 | inactive
12 | O=[N+]([O-])c1ccc(NCCNCCO)cc1 | inactive
13 | C[C@@H]1CN([C@@H](C)CO)C(=O)c2cccc(NC(=O)Nc3ccc(F)cc3)c2O[C@@H]1CN(C)Cc1ccc(C(F)(F)F)cc1 | inactive
14 | CC(=O)OCC(=O)NCCCOc1cccc(CN2CCCCC2)c1.Cl | inactive
15 | CC(C)C[N+]1(C)Cc2ccccc2C1 | inactive
16 | Cc1ccc(S(=O)(=O)Nc2ccc3c(c2)C(=O)N([C@H](C)CO)C[C@@H](C)[C@H](CN(C)Cc2ccc(C(F)(F)F)cc2)OCCCC[C@H](C)O3)cc1 | active
17 | Cc1ccc(S(=O)(=O)N(C)C[C@H]2OCCCC[C@@H](C)Oc3ccc(NC(=O)CCC(F)(F)F)cc3C(=O)N([C@H](C)CO)C[C@H]2C)cc1 | inactive
18 | C[C@H](CO)N1C[C@H](C)[C@@H](CN(C)Cc2ccncc2)Oc2ccc(NC(=O)Nc3ccc(C(F)(F)F)cc3)cc2CC1=O | active
19 | C[C@@H]1CCCCO[C@@H](CN(C)Cc2ccc(C(F)(F)F)cc2)[C@H](C)CN([C@@H](C)CO)C(=O)c2cc(NS(=O)(=O)c3ccc(Cl)cc3)ccc2O1 | active
20 | COc1ccc(CN(C)C[C@H]2Oc3c(NC(=O)c4ccc(-c5nccs5)cc4)cccc3C(=O)N([C@@H](C)CO)C[C@@H]2C)cc1 | inactive
21 | CN1C(=O)C[C@H](C(=O)O)[C@H]1c1cccnc1 | inactive
22 | C[C@@H]1CN([C@H](C)CO)C(=O)c2ccccc2-c2ccccc2CO[C@@H]1CN(C)C(=O)Nc1cccc(Cl)c1Cl | inactive

Row | SMILES | cytotoxicity call
23 | CC(C)NC(=O)Nc1ccc2c(c1)CC(=O)N([C@@H](C)CO)C[C@@H](C)[C@@H](CN(C)Cc1ccc3c(c1)OCO3)O2 | inactive
24 | C[C@H]1CN([C@@H](C)CO)C(=O)c2cc(C#CC3(O)CCCC3)cnc2O[C@@H]1CN(C)C(=O)Cc1ccncc1 | inactive
25 | CO[C@@H]1CN(C)C(=O)c2ccc(NC(=O)C3CCOCC3)cc2OC[C@@H](C)N(C(=O)C2CCOCC2)C[C@H]1C | inactive
26 | CCN(CC)CCS(=O)(=O)[C@@H]1CCN2C(=O)c3coc(n3)CC(=O)C[C@H](O)/C=C(C)/C=C\CNC(=O)/C=C/[C@@H](C)[C@H](C(C)C)OC(=O)[C@@H]12 | inactive
27 | C[C@@H]1CN([C@@H](C)CO)C(=O)c2cc(NC(=O)Nc3ccc4c(c3)OCO4)ccc2O[C@@H](C)CCCCO[C@@H]1CN(C)Cc1ccc(C(F)(F)F)cc1 | inactive
28 | C[C@@H]1CN([C@H](C)CO)C(=O)Cc2cc(NC(=O)Nc3ccc(C(F)(F)F)cc3)ccc2O[C@@H]1CN(C)Cc1ccccc1 | active
29 | CC1(C)[C@H](C(N)=O)CC[C@@]1(C)C(=O)O | inactive
30 | C[C@@H]1CN([C@@H](C)CO)C(=O)Cc2cc(NC(=O)CCCCCC(=O)Nc3ccccc3N)ccc2O[C@@H]1CN(C)Cc1ccc(C(F)(F)F)cc1 | active
31 | C[C@H]1CN([C@@H](C)CO)C(=O)c2cccc(NC(=O)CCCCCC(=O)Nc3ccccc3N)c2O[C@@H]1CN(C)Cc1ccc(C(F)(F)F)cc1 | inactive
32 | C[C@H](CO)N1C[C@H](C)[C@H](CN(C)Cc2ccc(-c3ccccc3)cc2)Oc2ccc(NS(=O)(=O)c3ccccc3)cc2C1=O | inactive
33 | CC(=N)NCc1cccc(CN)c1 | inactive
34 | C[C@H]1CN([C@@H](C)CO)C(=O)Cc2cc(NC(=O)Cc3cn(C)c4ccccc34)ccc2O[C@@H]1CN(C)Cc1ccc(C(F)(F)F)cc1 | active
35 | C[C@@H]1CN([C@H](C)CO)C(=O)c2cc(C#C[C@@H](C)O)cnc2O[C@@H]1CN(C)C(=O)Nc1ccc(C(F)(F)F)cc1 | inactive
36 | C[C@H]1NC(=O)[C@H](Cc2ccccc2)NC(=O)[C@@]23C(=O)N[C@@H](Cc4ccccc4)[C@@H]2[C@H](C)[C@@]2(C)O[C@H]2[C@H]3/C=C/C/C=C\CNC1=O | inactive
37 | C[C@@H]1CN([C@H](C)CO)C(=O)c2cc(NS(=O)(=O)c3cccs3)ccc2O[C@@H]1CN(C)CC1CC1 | inactive
38 | C[C@H](CO)N1C[C@H](C)[C@H](CN(C)S(=O)(=O)c2ccccc2)Oc2ccc(NC(=O)Cc3ccccc3)cc2C1=O | inactive
39 | CC(C)NC(=O)Nc1ccc2c(c1)C(=O)N([C@H](C)CO)C[C@@H](C)[C@@H](CN(C)Cc1ccc(Oc3ccccc3)cc1)O2 | inactive
40 | C[C@H](CO)N1C[C@H](C)[C@@H](CN(C)C(=O)c2ccccc2)OCCCC[C@H](C)Oc2ccc(NC(=O)Nc3cccc4ccccc34)cc2C1=O | inactive
41 | COC1=C2C[C@@H](C)C[C@H](OC)[C@H](O)[C@@H](C)/C=C(\C)[C@H](OC(N)=O)[C@@H](OC)/C=C\C=C(/C)C(=O)NC(=CC1=O)C2=O | inactive
42 | C[C@@H]1CN([C@@H](C)CO)C(=O)c2cc(NC(=O)Nc3ccc4c(c3)OCO4)ccc2O[C@@H](C)CCCCO[C@H]1CN(C)C(=O)c1ccccc1 | inactive
43 | Cc1ccc(S(=O)(=O)N(C)C[C@H]2Oc3ccc(NC(=O)Nc4ccc(C(F)(F)F)cc4)cc3C(=O)N([C@H](C)CO)C[C@@H]2C)cc1 | inactive
44 | C[C@@H]1CN([C@@H](C)CO)C(=O)c2cc(NC(=O)Nc3ccccc3)ccc2O[C@H]1CN(C)S(C)(=O)=O | inactive

Row | SMILES | cytotoxicity call
45 | C[C@H](CO)N1C[C@H](C)[C@H](CN(C)Cc2ccc(Oc3ccccc3)cc2)Oc2c(NC(=O)Nc3cccc4ccccc34)cccc2C1=O | inactive
46 | CC(=O)Oc1ccccc1C(=O)Nc1ccccc1 | inactive
47 | CCCCC(=O)c1ccc(O)cc1 | inactive
48 | C[C@@H]1CN([C@@H](C)CO)C(=O)Cc2cc(NC(=O)Nc3ccc(C(F)(F)F)cc3)ccc2O[C@@H]1CN(C)Cc1ccc(C(=O)O)cc1 | inactive
49 | C[C@@H]1CCCCO[C@@H](CN(C)C(=O)CCC(F)(F)F)[C@H](C)CN([C@H](C)CO)C(=O)c2cc(NC(=O)c3ccccc3)ccc2O1 | inactive
50 | C[C@H](CO)N1C[C@H](C)[C@H](CN(C)C(=O)Nc2cccc3ccccc23)Oc2ccc(NC(=O)Nc3ccc(F)cc3)cc2C1=O | inactive
51 | C[C@H](CO)N1C[C@H](C)[C@@H](CN(C)Cc2ccc3c(c2)OCO3)Oc2ccc(NC(=O)Nc3ccc(C(F)(F)F)cc3)cc2C1=O | active
52 | CCOc1ccc(C(=O)Nc2ccc(N3CCN(C(=O)c4cccs4)CC3)c(Cl)c2)cc1Br | inactive
53 | O=C(NO)c1cn(CC(=O)N2CCC3(CC2)C(=O)NCN3c2ccccc2)nn1 | inactive
54 | C[C@@H]1CCCCO[C@@H](CN(C)Cc2ccc(C(=O)Nc3ccccc3N)cc2)[C@@H](C)CN([C@H](C)CO)C(=O)c2cc(NC(=O)Nc3ccc4c(c3)OCO4)ccc2O1 | inactive
55 | C[C@@H]1CCCCO[C@@H](CN(C)C(=O)Cc2ccccc2)[C@H](C)CN([C@@H](C)CO)C(=O)c2cc(NC(=O)C3CCCCC3)ccc2O1 | inactive
56 | Cc1noc(C)c1S(=O)(=O)Nc1ccc2c(c1)C(=O)N([C@@H](C)CO)C[C@@H](C)[C@@H](CN(C)C(=O)Nc1cccc3ccccc13)OCCCC[C@H](C)O2 | inactive
57 | COc1ccc(S(=O)(=O)N(C)C[C@@H]2Oc3ccc(NC(=O)CCCN(C)C)cc3C(=O)N([C@H](C)CO)C[C@@H]2C)cc1 | inactive
58 | CCNC(=O)c1cc2c(c(-c3cccc(-c4cccc(F)c4)c3)n1)[C@@H](CCO)N([S@](=O)C(C)(C)C)C2 | inactive
59 | C[C@@H]1CN([C@@H](C)CO)C(=O)c2cc(NC(=O)NC3CCCCC3)ccc2O[C@@H](C)CCCCO[C@H]1CN(C)C(=O)c1ccncc1 | inactive
60 | COc1ccc2c(-c3ccc(Cl)cc3)c(C)oc2c1 | inactive
61 | COc1ccc(-c2nc(N3CCOCC3)c3sc(CN(C)c4ncc(C(=O)NO)cn4)cc3n2)cn1 | active
62 | O=C(O)c1ccccc1-c1c2cc(I)c(=O)c(I)c-2oc2c(I)c(O)c(I)cc12 | active
63 | C[C@@H]1CCCCO[C@H](CN(C)Cc2ccccc2)[C@@H](C)CN([C@H](C)CO)C(=O)c2cc(NC(=O)Nc3ccc(C(F)(F)F)cc3)ccc2O1 | active
64 | COc1ccc(S(=O)(=O)Nc2ccc3c(c2)CC(=O)N([C@H](C)CO)C[C@H](C)[C@@H](CN(C)Cc2ccc(-c4ccccc4)cc2)O3)cc1 | inactive
65 | CCCNc1nc(=O)c(C)n[nH]1 | inactive
